# In publication PMC11062922 (Nature Chemical Biology, 2023):
# Read-outs that look alike come from different tables or passages of the source.
# How the values were obtained:
# Design in all cases: species or system human, MV4-11 + K-562 + COLO205 + SK-N-BE2 + OVCAR-8
# ADCK3 = conditions: read-out: apparent Kd, n = 1
# MAP2K6 = conditions: read-out: apparent Kd, n = 1
# DDR2 = conditions: read-out: apparent Kd; compound concentrations: 100 nM and 1000 nM (sheet 'Samples'), CATDS: 5.5525356317498699E-2; n = 1
# PI4KB = conditions: read-out: apparent Kd, n = 1
# BMPR2 = conditions: read-out: apparent Kd, compound concentrations: 100 nM and 1000 nM (sheet 'Samples'), n = 1
# MST1R = conditions: read-out: apparent Kd, n = 1
# SIK3 = conditions: read-out: apparent Kd, n = 1
# ACOX1 = conditions: read-out: apparent Kd, compound concentrations: 100 nM and 1000 nM (sheet 'Samples'), n = 1
# PDXK = conditions: read-out: apparent Kd, compound concentrations: 100 nM and 1000 nM (sheet 'Samples'), n = 1
# ACAD8 = conditions: read-out: apparent Kd, n = 1
# NEK3 = conditions: read-out: apparent Kd, n = 1
# LIMK1 = conditions: read-out: apparent Kd, n = 1
# GRK6 = conditions: read-out: apparent Kd, n = 1
# PIK3CB = conditions: read-out: apparent Kd, compound concentrations: 100 nM and 1000 nM (sheet 'Samples'), n = 1
# RIPK3 = conditions: read-out: apparent Kd; compound concentrations: 100 nM and 1000 nM (sheet 'Samples'), CATDS: 1.26623913156397E-2; n = 1
# VDAC3 = conditions: read-out: apparent Kd, n = 1
# CDK13 = conditions: read-out: apparent Kd, compound concentrations: 100 nM and 1000 nM (sheet 'Samples'), n = 1
# MET = conditions: read-out: apparent Kd; compound concentrations:100 nM and 1000 nM (sheet 'Samples'); n = 1
# [1] = compound concentrations:100 nM and 1000 nM (sheet 'Samples')
compound,measurement,setting,value
CCn1c(-c2nonc2N)nc2c(C#CC(C)(C)O)nc(O[C@@H](CN)c3ccccc3)cc21.O=C(O)C(F)(F)F [GSK1007102B],potency estimated from few doses,ADCK3; [1],1.06 µM
same,potency estimated from few doses,MAP2K6; [1],1.69 µM
CN(c1ccc(NC(=O)NCCN2CCOCC2)cc1)c1ccnc(Nc2ccc(CS(C)(=O)=O)cc2)n1.Cl [GW830365A],potency estimated from few doses,DDR2,0.94 µM
Cc1cccc(Nc2nc(N[C@H]3CCNC3)ncc2C(N)=O)c1.Cl [GSK2197149A],potency estimated from few doses,PI4KB; [1],0.892 µM
O=C(O)C(F)(F)F.O=C(O)C(F)(F)F.O=c1[nH]ccc2nc(N[C@@H]3CCCNC3)nc(Nc3ccc(S(=O)(=O)N4CCOCC4)cc3)c12.O=c1[nH]ccc2nc(N[C@@H]3CCCNC3)nc(Nc3ccc(S(=O)(=O)N4CCOCC4)cc3)c12 [GSK2177277A],potency estimated from few doses,BMPR2; CATDS: 8.2432165271610295E-3,0.514 µM
same,potency estimated from few doses,"MST1R; compound concentrations: 100 nM and 1000 nM (sheet 'Samples'), CATDS: 6.3226356559210701E-3",1.69 µM
same,potency estimated from few doses,"SIK3; compound concentrations: 100 nM and 1000 nM (sheet 'Samples'), CATDS: 6.8651363479693096E-3",1.09 µM
Cc1ccccc1C1=C(c2cn(C)c3ccccc23)C(=O)NC1=O [RO0317612-000],potency estimated from few doses,ACOX1; CATDS: 0.16885310198044201,0.761 µM
same,potency estimated from few doses,PDXK; CATDS: 0.20460809182567499,0.529 µM
NC(=O)c1cc(-c2ccccc2)cc2c(C3CCNCC3)c[nH]c12 [GSK301362A],potency estimated from few doses,ACAD8; [1],1.75 µM
c1cnn2ncc(-c3ccnc(Nc4ccc5c(c4)OCCO5)n3)c2c1 [GW806290X],potency estimated from few doses,"NEK3; compound concentrations: 100 nM and 1000 nM (sheet 'Samples'), CATDS: 2.00420212482838E-2",2 µM
COc1cc[nH]c1/C=C1\C(=O)Nc2ccc(F)c(C#CC3(O)CCNCC3)c21.Cl [RO0282986-001],potency estimated from few doses,"MAP2K6; compound concentrations: 100 nM and 1000 nM (sheet 'Samples'), CATDS: 9.6893915598830205E-3",1.5 µM
COc1cc(Nc2nccc(N3CCC(NC(=O)c4cccc(NC(C)=O)c4)C3)n2)cc(OC)c1OC (centres unmarked) [GSK1379754A],potency estimated from few doses,"LIMK1; compound concentrations: 100 nM and 1000 nM (sheet 'Samples'), CATDS: 8.2781561075995602E-2",1.83 µM
CCn1c(-c2cccnc2O)nc2cnccc21 [SB-736715],potency estimated from few doses,"GRK6; compound concentrations: 100 nM and 1000 nM (sheet 'Samples'), CATDS: 1.19944612945155E-2",2.19 µM
same,potency estimated from few doses,"MST1R; compound concentrations: 100 nM and 1000 nM (sheet 'Samples'), CATDS: 1.2580908946689701E-2",1.93 µM
same,potency estimated from few doses,PIK3CB; CATDS: 1.6268370150171501E-2,1.1 µM
same,potency estimated from few doses,RIPK3,1.9 µM
COc1ccc(-c2cc3c(N)ncnc3o2)cc1 [GW642138X],potency estimated from few doses,"ACAD8; compound concentrations: 100 nM and 1000 nM (sheet 'Samples'), CATDS: 9.2281876473195495E-2",2.17 µM
same,potency estimated from few doses,"VDAC3; compound concentrations: 100 nM and 1000 nM (sheet 'Samples'), CATDS: 9.45617395095774E-2",2.06 µM
CC(C)Oc1ccc2c(-c3ccnc(Nc4ccc(N5CCN(C)CC5)cc4)n3)cnn2n1 [GW696155X],potency estimated from few doses,LIMK1; [1],0.576 µM
same,potency estimated from few doses,NEK3; [1],0.421 µM
COC(=O)c1cccc(NC(=O)NC2CCN(c3ccnc(Nc4cc(OC)c(OC)c(OC)c4)n3)C2)c1 (centres unmarked) [GSK1379767A],potency estimated from few doses,"ADCK3; compound concentrations: 100 nM and 1000 nM (sheet 'Samples'), CATDS: 9.7786771136585404E-2",1.86 µM
same,potency estimated from few doses,"VDAC3; compound concentrations: 100 nM and 1000 nM (sheet 'Samples'), CATDS: 0.107496122866376",1.48 µM
O=C(O)C(F)(F)F.O=c1[nH]ccc2nc(N[C@@H]3CCNC3)nc(Nc3ccc4c(c3)S(=O)(=O)CC4)c12 [GSK2181306A],potency estimated from few doses,BMPR2; CATDS: 3.4513086619766098E-2,0.0687 µM
CCN(CC)Cc1ccc(Nc2nccc(-c3cnn4ncccc34)n2)cc1 [GW780056X],potency estimated from few doses,ACOX1; CATDS: 2.3991726091544201E-2,0.753 µM
same,potency estimated from few doses,CDK13; CATDS: 1.9982527917222499E-2,1.33 µM
same,potency estimated from few doses,PDXK; CATDS: 2.0244692732670499E-2,1.27 µM
Cc1occc1-c1nc(N)c(OC[C@@H](N)Cc2c[nH]c3ccccc23)cc1-c1cc2c(C)n[nH]c2cn1 [GSK1660450B],potency estimated from few doses,SIK3; [1],0.154 µM
same,potency estimated from few doses,VDAC3; [1],0.102 µM
NS(=O)(=O)c1ccc(NC=C2C(=O)Nc3ccc4ncsc4c32)cc1 [GW589933X],potency estimated from few doses,CDK13; CATDS: 1.7118564959648301E-2,1.7 µM
CC(C)N1CC(=O)N(C)c2cnc(Nc3cccc(S(=O)(=O)CCN4CCOCC4)c3)nc21 [BI00009348],potency estimated from few doses,BMPR2; CATDS: 7.5564324360796103E-2,0.646 µM
Cl.Cl.NCC(NCc1ccc(-c2ccnc3[nH]ccc23)s1)c1ccccc1.NCC(NCc1ccc(-c2ccnc3[nH]ccc23)s1)c1ccccc1 (centres unmarked) [GSK1321565A],potency estimated from few doses,GRK6; [1],1.6 µM
CCC(CC)(CC)n1cnc2c(N)ncnc21 [SKF-97620],potency estimated from few doses,"PI4KB; compound concentrations: 100 nM and 1000 nM (sheet 'Samples'), CATDS: 7.0031928225578105E-2",0.17 µM
same,potency estimated from few doses,PIK3CB; CATDS: 4.8769305637968503E-2,0.337 µM
Nc1nc(-c2ccc3c(N)n[nH]c3c2)cc(N2CCCC(NC(=O)c3ccccc3)C2)n1 (centres unmarked) [GSK2286775B],potency estimated from few doses,MET,2.25 µM
same,potency estimated from few doses,MST1R; [1],2.25 µM
Cn1cc(C2=C(c3c(S(C)=O)n(C)c4ccccc34)C(=O)NC2=O)c2ccccc21 (centres unmarked) [RO0317379-000],potency estimated from few doses,PDXK; CATDS: 0.122248811016512,1.03 µM
O=C(Nc1n[nH]c2nc(-c3ccccc3O)ccc12)C1CC1 [SB-711880],potency estimated from few doses,MAP2K6; [1],1.81 µM
